This is an account of results in publication PMC7862700, “An all-to-all approach to the identification of sequence-specific readers for epigenetic DNA modifications on cytosine”.

Experiment in all cases: DAPPL (digital affinity profiling via proximity ligation, sequencing); 10 mM Tris-HCl pH 7.5, 50 mM NaCl, 1 mM DTT, 4% glycerol, room temperature, 30 min; GST-TFs on glutathione beads, 16-mer random dsDNA library, 0.1% formaldehyde crosslink after washing; high values mean tight binding
Holding throughout (conditions): protein: recombinant; tags: N-terminal GST; dsDNA, one strand shown

One test addresses T1, SPDEF (Homo sapiens, UniProt O95238 1-335).
T1 sequence: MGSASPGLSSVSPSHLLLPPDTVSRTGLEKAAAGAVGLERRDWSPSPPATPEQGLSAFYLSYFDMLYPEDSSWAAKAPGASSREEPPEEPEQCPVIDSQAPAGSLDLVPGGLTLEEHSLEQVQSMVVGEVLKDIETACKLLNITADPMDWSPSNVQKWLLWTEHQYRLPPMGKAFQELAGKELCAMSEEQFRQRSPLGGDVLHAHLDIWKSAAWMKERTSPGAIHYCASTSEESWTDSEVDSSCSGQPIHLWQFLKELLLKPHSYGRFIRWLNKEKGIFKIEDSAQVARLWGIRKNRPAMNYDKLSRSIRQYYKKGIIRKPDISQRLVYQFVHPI
The method, boiled down: (§1)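 In yeast, human transcription factors were expressed with a GST fusion, then pulled down on glutathione beads and given DNA barcodes. Pooled with a tag-only sample, they were exposed to 200 nmole of a 16-mer random double-stranded DNA library (Tris/NaCl/DTT/glycerol buffer, room temperature, 30 min), washed, crosslinked with 0.1% formaldehyde, proximity-ligated using BsaI/T4 ligase for 1 h at 37 °C, PCR-amplified and read on an Illumina NextSeq500. Each hexamer's frequency of reads for a factor, divided by the matching frequency for the tag-only sample, gives the binding signal.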

The target of another test is T2, ELK3 (Homo sapiens, UniProt P41970 1-407).
T2 sequence: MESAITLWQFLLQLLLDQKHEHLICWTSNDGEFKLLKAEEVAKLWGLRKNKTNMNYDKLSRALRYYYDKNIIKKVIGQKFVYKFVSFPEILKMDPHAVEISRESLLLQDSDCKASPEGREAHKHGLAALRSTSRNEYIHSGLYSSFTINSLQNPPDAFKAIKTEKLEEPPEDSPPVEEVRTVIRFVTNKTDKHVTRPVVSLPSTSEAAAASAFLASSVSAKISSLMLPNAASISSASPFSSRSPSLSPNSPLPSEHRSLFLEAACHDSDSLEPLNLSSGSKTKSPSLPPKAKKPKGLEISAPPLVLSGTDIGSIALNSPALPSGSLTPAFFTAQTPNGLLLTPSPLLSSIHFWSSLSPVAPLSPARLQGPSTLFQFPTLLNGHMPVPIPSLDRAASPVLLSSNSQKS
The method, boiled down: as §1

For the next test, the target named is T3, ERF (Homo sapiens, UniProt P50548 1-548).
T3 sequence: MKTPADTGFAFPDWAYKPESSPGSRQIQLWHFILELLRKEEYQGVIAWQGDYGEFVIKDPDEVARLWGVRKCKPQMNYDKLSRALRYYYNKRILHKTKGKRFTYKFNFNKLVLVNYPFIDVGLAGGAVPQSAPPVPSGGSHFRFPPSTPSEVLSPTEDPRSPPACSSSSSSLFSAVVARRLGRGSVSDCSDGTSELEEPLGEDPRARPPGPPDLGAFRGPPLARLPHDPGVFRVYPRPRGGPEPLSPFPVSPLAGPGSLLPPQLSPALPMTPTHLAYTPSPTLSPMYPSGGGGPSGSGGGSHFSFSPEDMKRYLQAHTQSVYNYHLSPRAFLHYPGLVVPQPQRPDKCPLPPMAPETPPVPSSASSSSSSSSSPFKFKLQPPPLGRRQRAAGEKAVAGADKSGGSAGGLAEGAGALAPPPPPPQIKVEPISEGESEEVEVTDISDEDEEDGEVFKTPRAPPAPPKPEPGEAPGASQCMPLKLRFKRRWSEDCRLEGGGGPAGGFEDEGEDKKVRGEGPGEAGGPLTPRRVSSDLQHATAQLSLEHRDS
The essentials: as §1

Another test concerns the target ETV6 (Homo sapiens, UniProt P41212 1-452). The method, boiled down:
as §1

For a further test, the target named is T4, ETV3L (Homo sapiens, UniProt Q6ZN32 1-361).
T4 sequence: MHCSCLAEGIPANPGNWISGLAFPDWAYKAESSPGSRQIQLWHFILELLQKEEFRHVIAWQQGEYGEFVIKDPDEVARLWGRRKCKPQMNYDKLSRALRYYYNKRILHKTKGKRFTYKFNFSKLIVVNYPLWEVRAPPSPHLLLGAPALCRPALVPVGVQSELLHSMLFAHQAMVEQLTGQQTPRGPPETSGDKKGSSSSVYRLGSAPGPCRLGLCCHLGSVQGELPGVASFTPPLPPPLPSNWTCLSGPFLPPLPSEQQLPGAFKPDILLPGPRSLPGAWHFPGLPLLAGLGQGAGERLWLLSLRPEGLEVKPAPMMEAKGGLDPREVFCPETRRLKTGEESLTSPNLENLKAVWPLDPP
The essentials:
as §1

For another test, the target named is T5, ETV3 (Homo sapiens, UniProt P41162-2 1-143).
T5 sequence: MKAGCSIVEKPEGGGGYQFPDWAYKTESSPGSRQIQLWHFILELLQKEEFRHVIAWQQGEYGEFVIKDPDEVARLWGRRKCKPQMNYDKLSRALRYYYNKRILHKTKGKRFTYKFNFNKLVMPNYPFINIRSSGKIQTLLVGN
The method, boiled down: as §1

The next test concerns the target ETV1 (Homo sapiens, UniProt P50549 1-477). The method, boiled down:
as §1

For a further test, the target named is T6, ETV7 (Homo sapiens, UniProt Q9Y603 1-341).
T6 sequence: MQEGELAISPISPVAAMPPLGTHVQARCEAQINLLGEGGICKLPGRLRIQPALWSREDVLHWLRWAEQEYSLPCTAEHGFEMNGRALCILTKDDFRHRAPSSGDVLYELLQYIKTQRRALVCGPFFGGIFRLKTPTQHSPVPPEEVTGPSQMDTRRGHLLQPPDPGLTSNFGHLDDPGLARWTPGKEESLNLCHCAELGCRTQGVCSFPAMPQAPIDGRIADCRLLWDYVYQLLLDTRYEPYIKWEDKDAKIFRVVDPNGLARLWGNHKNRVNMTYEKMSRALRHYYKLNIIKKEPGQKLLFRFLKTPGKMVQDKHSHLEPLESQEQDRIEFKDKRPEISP
The essentials: as §1

The target of the next test is SPIB (Homo sapiens, UniProt Q01892 1-262). The essentials: as §1
Chain of SPIB (Q01892 whole entry): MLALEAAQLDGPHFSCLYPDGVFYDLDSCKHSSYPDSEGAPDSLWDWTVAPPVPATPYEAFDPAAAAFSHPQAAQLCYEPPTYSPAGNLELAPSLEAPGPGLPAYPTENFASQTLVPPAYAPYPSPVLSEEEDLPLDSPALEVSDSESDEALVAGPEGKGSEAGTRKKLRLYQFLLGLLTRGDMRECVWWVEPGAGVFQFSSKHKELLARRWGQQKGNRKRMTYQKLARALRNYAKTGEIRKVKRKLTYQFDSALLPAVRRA

Chain of ETV1 (P50549 whole entry): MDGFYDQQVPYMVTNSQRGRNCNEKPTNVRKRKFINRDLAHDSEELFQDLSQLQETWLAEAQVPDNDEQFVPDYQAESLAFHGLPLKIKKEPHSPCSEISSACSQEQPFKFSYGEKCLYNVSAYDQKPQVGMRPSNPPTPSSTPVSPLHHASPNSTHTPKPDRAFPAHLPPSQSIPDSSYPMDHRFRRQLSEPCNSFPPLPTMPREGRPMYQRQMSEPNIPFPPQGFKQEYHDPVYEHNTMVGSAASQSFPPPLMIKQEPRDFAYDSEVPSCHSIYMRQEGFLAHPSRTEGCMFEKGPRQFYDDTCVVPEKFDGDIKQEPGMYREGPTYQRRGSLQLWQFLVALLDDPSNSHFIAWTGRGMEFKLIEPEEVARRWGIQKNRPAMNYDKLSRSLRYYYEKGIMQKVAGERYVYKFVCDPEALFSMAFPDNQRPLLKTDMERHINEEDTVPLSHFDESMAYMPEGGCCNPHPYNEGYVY
Chain of ETV6 (P41212 whole entry): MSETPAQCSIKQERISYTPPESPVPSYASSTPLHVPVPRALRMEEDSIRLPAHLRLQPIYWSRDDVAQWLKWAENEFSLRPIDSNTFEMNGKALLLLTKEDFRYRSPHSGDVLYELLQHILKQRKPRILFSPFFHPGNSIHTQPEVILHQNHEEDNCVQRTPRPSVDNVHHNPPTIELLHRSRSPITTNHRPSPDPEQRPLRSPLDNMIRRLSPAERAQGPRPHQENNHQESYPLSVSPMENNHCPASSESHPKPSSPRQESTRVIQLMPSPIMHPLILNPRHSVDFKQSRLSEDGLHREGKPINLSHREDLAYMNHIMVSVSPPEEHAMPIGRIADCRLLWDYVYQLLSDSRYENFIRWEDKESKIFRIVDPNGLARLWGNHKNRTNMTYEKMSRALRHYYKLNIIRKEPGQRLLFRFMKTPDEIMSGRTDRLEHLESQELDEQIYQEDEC

Regarding CGCATC, the binding signal with SPDEF was 1.02 fold enrichment (6-mer frequency, TF over GST control).

Consider GCGCTA, for which the binding signal in the test with ELK3 is 1.13 fold enrichment (6-mer frequency, TF over GST control); in the test with ERF it was 1.05 fold enrichment (6-mer frequency, TF over GST control); in the test with ETV6 it was 1 fold enrichment (6-mer frequency, TF over GST control).

For the sequence GACACC, in the test with ETV3L, the binding signal was 1.01 fold enrichment (6-mer frequency, TF over GST control).

For GACCCT, the binding signal in the test with ERF is 1.05 fold enrichment (6-mer frequency, TF over GST control).

Take GATGTG: the binding signal was 1.18 fold enrichment (6-mer frequency, TF over GST control) with SPDEF and 1.01 fold enrichment (6-mer frequency, TF over GST control) with ETV3.

On to GGTGCT, for which the binding signal with ETV1 is 1.08 fold enrichment (6-mer frequency, TF over GST control).

As for GTCTGT, the binding signal with ETV1 is 1.01 fold enrichment (6-mer frequency, TF over GST control).

On to CAGCAA, for which the binding signal with ELK3 was 1.01 fold enrichment (6-mer frequency, TF over GST control); with ERF, 1.04 fold enrichment (6-mer frequency, TF over GST control); with ETV7 it was 1.06 fold enrichment (6-mer frequency, TF over GST control).

For GGGTCT, the binding signal in the test with SPDEF was 1.01 fold enrichment (6-mer frequency, TF over GST control).

With GGTTGC, the binding signal in the test with SPIB is 1 fold enrichment (6-mer frequency, TF over GST control); with ETV3L it was 1.01 fold enrichment (6-mer frequency, TF over GST control).
